GCN5L2 inh: inhibitors of human GCN5L2 histone acetyltransferase; 0.21% of 390,000 active; GCN5L2 HAT assay, ThioGlo1 CoA-SH fluorescence; Potency, µM (series often up to 58.9 µM), usual class: inhibitors; Q92830
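Preincubate 20nM GCN5L2 with compound 15 min, RT → add 50uM ThioGlo1 + 75uM H3(1-25) + 70uM acetyl-CoA → read fluorescence 0 and 20 min. Primary qHTS; fluorescent artifacts likely.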
PTHR1 agonist: PTHR1 (human) receptor agonism | Potency, µM (highest dose often 115 µM), most hits filed as activators | Q03431 | AID 743266 | HEK293 GP2 PTHR1 cells, GloSensor cAMP luminescence, 1 h | 0.075% of 410,000 active; further: nearly all actives have a fitted effect of over 55% in size
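HEK-293-derived GP2 cells expressing PTHR1 and a GloSensor cAMP reporter, 3,000/well, plated overnight, given luciferin plus IBMX (each 0.5 mM as added) for 1 h at 37 °C, then compound for 1 h at 37 °C. Luminescence was read after 15 min at room temperature.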
HEK293 tox: cytotoxicity in counter-screen for GLP-1R inverse agonists | HEK293 cAMP-luciferase reporter cells, luminescence, 24 h | AID 624418 | 0.13% of 410,000 active | Potency, µM (series often up to 38.3 µM), most hits filed as inhibitors;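 further: loss of luciferase light is scored as toxicity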
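Step one: seed cells (200 cells/uL, DMEM with 10% Nu serum, 1% pen-strep). Step two: 12-hour incubation at 37 deg C. Step three: pin 23 nL compound, incubate 24 hr. Step four: add luciferase reagent, read luminescence 12 min later.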
GLP-1R agonist: GLP-1 receptor (human) agonism; P43220; HEK293 GLP-1R CRE-luciferase, luminescence, 4-6 h; cells express a hypersensitive GLP-1R form; Potency, µM (highest dose often 45.6 µM), usual class: activators; 0.007% of 380,000 active; AID 624172
Target sequence (P43220 whole entry, looked up): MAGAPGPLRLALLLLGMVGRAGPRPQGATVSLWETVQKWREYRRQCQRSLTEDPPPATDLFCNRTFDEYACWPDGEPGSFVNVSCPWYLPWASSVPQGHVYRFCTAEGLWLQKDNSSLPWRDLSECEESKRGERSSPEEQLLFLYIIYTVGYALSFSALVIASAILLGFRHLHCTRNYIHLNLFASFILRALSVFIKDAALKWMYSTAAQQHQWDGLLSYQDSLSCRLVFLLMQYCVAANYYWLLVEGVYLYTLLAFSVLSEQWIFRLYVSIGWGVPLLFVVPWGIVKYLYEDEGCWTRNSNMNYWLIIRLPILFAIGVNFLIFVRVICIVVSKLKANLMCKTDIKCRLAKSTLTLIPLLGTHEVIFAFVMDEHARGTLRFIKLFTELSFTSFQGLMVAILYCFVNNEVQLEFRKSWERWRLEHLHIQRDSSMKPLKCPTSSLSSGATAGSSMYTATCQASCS
RGS4 inhibitor: inhibitors of human regulator of G protein signaling 4; Transcreener GDP fluorescence polarization, RGS4-accelerated GTP hydrolysis; Potency, µM (doses to about 114 µM), actives largely listed as inhibitors; 0.039% of 390,000 active; AID 504845; further: nearly all actives have a fitted effect of over 75% in size
Target sequence (P49798 whole entry, looked up): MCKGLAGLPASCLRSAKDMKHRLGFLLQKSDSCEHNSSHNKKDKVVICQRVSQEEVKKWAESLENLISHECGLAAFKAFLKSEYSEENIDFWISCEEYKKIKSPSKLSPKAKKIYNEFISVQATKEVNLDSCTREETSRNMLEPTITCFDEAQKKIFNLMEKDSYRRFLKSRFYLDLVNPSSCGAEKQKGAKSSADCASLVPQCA
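MLSMR compounds (23 nl, pin-transferred) preincubated 10 min at room temperature with a 500nM (2x) first reagent, then RGS4 at 900nM (2x) plus Transcreener GDP mix added; fluorescence polarization (620/688 nm) read before and after 90 min at 30 °C.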
GLP-1R inv ag: GLP-1 receptor (human) inverse agonism | P43220 | HEK293 GLP-1R CRE-luciferase, luminescence, 24 h; GLP-1R form is constitutively active | Potency, µM (doses to about 38.3 µM), most hits filed as inhibitors | 1.6% of 410,000 active; further: nearly all actives have a fitted effect of over 55% in size
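HEK293 cells stably co-expressing constitutively active GLP-1R and a cAMP-responsive luciferase reporter were seeded in DMEM with 10% Nu serum, given compounds after 12 h, and incubated 24 h at 37 deg C. Luminescence was then read.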
A number is an active result; – = inactive; ? = inconclusive; · = no result shown; ! = not confirmed by another sample; [ ] = another dose, or the depositor's remark. The list is not random: actives were taken first. Their share in the collection is about 1.8%. The call rests on the fitted dose curve; in most records, active means well fitted curve in the direction sought with a large enough effect; inconclusive means small, poorly fitted or top-dose-only effect, or another doubt; inactive means no such curve, though single readings can be large; an effect the other way counts as inactive or inconclusive.

SMILES | GCN5L2 inh | PTHR1 agonist | HEK293 tox | GLP-1R agonist | RGS4 inhibitor | GLP-1R inv ag
CC(C)n1c(Nc2ccccc2)nc2ccccc21 | – | – | – | – | – | 11µM
COc1cccc(CNC(=O)CCc2c(C)c3cc4c(C)coc4c(C)c3oc2=O)c1 | – | – | – | · | – | –
Cc1cccc(C)c1NC(=O)NC1CCc2ccccc21 (stereo not given) | – | – | – | – | – | –
CC(C)(C)OC(=O)[C@H](Cc1ccccc1)NC(=O)c1nc[nH]c1C(=O)N[C@@H](Cc1ccccc1)C(=O)OC(C)(C)C | – | – | – | – | – | 10µM
COc1ccccc1CNc1cc(-c2ccccc2Cl)ncn1 | – | · | · | · | · | ·
CCCN1C(=O)c2ccc(C(=O)Nc3ccccc3C(=O)O)cc2C1=O | – | – | – | – | – | –
CC1C=CC(C)C(C(=O)c2ccccc2)C1C(=O)c1ccccc1 (stereo not given) | · | – | – | – | · | 12.6µM
CCOc1nc(Nc2ccc(F)cc2)nc(N2CCN(c3ccc(OC)cc3)CC2)n1 | ? | – | – | – | – | ?
Cc1cccc(C)c1NC(=O)C(C)c1ccc(-c2ccccc2)c(F)c1 (stereo not given) | · | – | – | – | – | 10µM
CC(CCc1ccccc1)NC(=O)C1CCN(S(=O)(=O)N2CCCCC2)CC1 (stereo not given) | – | – | – | – | – | ?
CC(C)=CCCC(C)NC(=O)NC1CCCCC1 (stereo not given) | – | – | – | – | – | –
CC(NC(=O)C(Cc1ccccc1)n1cccc1)c1ccccc1 (stereo not given) | – | – | – | – | – | 11µM
CCOC(=O)c1c(C)[nH]c(C(=O)COC(=O)/C=C/c2ccc(OCC#N)c(OC)c2)c1C | – | – | – | – | – | –
COc1ccc(S(=O)(=O)NCCc2nnc3ccc(SCC(=O)Nc4ccc(C(F)(F)F)cc4)nn23)cc1 | – | – | – | · | – | –
O=[N+]([O-])c1ccc(C2CCCC/C2=N\OCc2cccc(F)c2)c([N+](=O)[O-])c1 (stereo not given) | – | – | – | – | – | 10µM
Cn1cc(-c2nc3cncnc3n(Cc3ccccc3Cl)c2=O)c2ccccc21 | – | · | · | · | · | ·
CCCc1nc2ccccc2c(=O)n1/N=C/c1ccccc1O | – | – | – | – | – | 4.47µM
Cc1ccc(CN(Cc2ccco2)c2cnc(S(C)(=O)=O)nc2C(=O)Nc2ccccc2Br)o1 | – | – | – | · | – | ?
CC(C)(C)c1cc(C(=O)NCCN2CCCC2)cc(C(C)(C)C)c1 | – | – | – | – | – | 13µM
CC1CCN(CC(=O)Nc2ccccc2-c2ccccc2)CC1 | – | – | – | – | – | –
Cc1ccc2sc(N(CCCN(C)C)C(=O)c3ccc(S(=O)(=O)N4CCOCC4)cc3)nc2c1C | – | – | – | – | – | 10µM
CC1(C(=O)Nc2ccccc2Cc2ccccc2)CCN1Cc1ccccc1Cl (stereo not given) | · | – | – | – | · | ?
Cc1cccc(C(=O)OCC(=O)c2c(N)n(CC(C)C)c(=O)n(C)c2=O)c1O | – | – | – | – | – | 10µM
COc1ccc(-c2csc(NCCc3nc4cc(Cl)c(N5CCCCC5)cc4n3CCOCCO)n2)cc1 | · | – | – | – | – | ?
CCN(CC)c1nc2ccccc2c(N)c1-c1ccccc1 | – | – | – | – | – | 2.5µM
SMILES | GCN5L2 inh | PTHR1 agonist | HEK293 tox | GLP-1R agonist | RGS4 inhibitor | GLP-1R inv ag
O=C(O)[C@H](Cc1c[nH]c2ccccc12)N1C(=O)C2=CCCC=C2C1=O | – | · | · | · | · | ·
C=CCOc1ccc(CN(C)CC(O)COc2cccc3ccccc23)cc1 (stereo not given) | – | – | ? | – | – | ?
COc1ccc(NC(=S)N2CCCN(Cc3cccc(Cl)c3)C2)cc1 | – | – | – | – | – | 8.9µM
CCOc1ccc(C2c3c(-c4ccc(C)cc4)n[nH]c3C(=O)N2c2ccc(Cl)cc2)cc1 (stereo not given) | – | – | ? | – | – | 10µM
CCC(C(=O)Nc1cccc(C(=O)O)c1C)c1ccccc1 (stereo not given) | – | – | –[7.66 µM] | – | – | –[7.66 µM]
COc1ccc(-c2c(C(=O)c3ccc(Br)cc3)[nH]c(N)c2C(=O)c2ccccc2)cc1OC | · | – | – | – | · | –
S=C(CSc1ccccc1)Nc1cccc2ccccc12 | · | – | ? | – | · | 6.3µM
CN(CCc1ccccc1)C(=O)c1ccc(NC(=O)Cc2ccc(NC(=O)C3CCN(C(=O)c4ccccc4)CC3)cc2)cc1 | · | – | – | – | – | –
COc1cc(NC(=O)c2cc3c(=O)n(Cc4ccco4)ccc3nc2C)cc(OC)c1OC | – | – | – | · | – | –
CCN(CC)C(=O)c1sc2c(c1C)c(=O)n(CCc1ccccc1)c(=O)n2Cc1cccc(Cl)c1 | – | – | – | · | – | ?
Cc1nnc(N/N=C/c2cc([N+](=O)[O-])c(N3CCC(C)CC3)cc2N2CCC(C)CC2)n1N | – | 28.2µM | ? | – | – | –
CC1=C(c2ccc(NN=C(C#N)C#N)cc2)NNC(=O)C1 | – | · | · | – | · | ·
Cc1cc(S(=O)(=O)NCc2ccc(N3CCN(C)CC3)cc2)c(C)s1 | – | – | – | – | – | 2.2µM
Oc1ccc(Cl)cc1CNc1cnc2ccccc2c1 | – | – | – | – | – | 10µM
CCOC(=O)C1=C[C@@H](C(=O)OCC)[C@@H]2C3=C(C(=O)C2(C)C)[C@H](c2ccccc2)[C@@H]2C(=O)N(c4ccccc4)C(=O)[C@@H]2[C@@H]3C1 | · | · | · | · | – | ·
O=S(=O)(Nc1nc2ccccc2nc1Nc1cccc(S(=O)(=O)N2CCCCC2)c1)c1ccccc1 | ? | – | – | – | – | 11µM
CCCOc1ccccc1NC(=O)c1c(-c2ccccc2)noc1C | – | – | – | – | – | 11.2µM
CCN(CC(=O)Nc1ccccc1C(F)(F)F)C(=O)C1CSC2(C)CCC(=O)N12 (stereo not given) | – | – | – | – | – | 11.2µM
CNCCCC1Sc2ccccc2Oc2ccccc21 (stereo not given) | – | – | ? | – | – | 5.01µM
CC1(C(=O)Nc2ccccc2Cc2ccccc2)CCN1CCc1ccccc1 (stereo not given) | · | – | – | – | · | 13µM
O=C(c1ccc2c(=O)n3c(nc2c1)CCCCC3)N1CCN(c2ccc(F)cc2)CC1 | – | – | – | – | – | 5µM
O=C(CCNS(=O)(=O)c1ccc(Br)cc1)NCCc1ccc(Cl)cc1 | – | – | – | – | – | 10µM
O=C(Nc1ccccc1)N1CCCC(c2nc(-c3ccc(F)cc3)no2)C1 (stereo not given) | – | – | – | – | – | ?
CCN(CC)CCCn1c2c(c(SCC(=O)Nc3ccc(C)c(F)c3)nc1=O)CCC2 | – | – | – | – | – | 10µM

Screening data deposited in PubChem BioAssay by National Center for Advancing Translational Sciences (NCATS).
